Measured values reported in PubChem BioAssay (NCI).
Compounds without any hit were thinned out: in the full panel of roughly 83,000, 20% have a hit.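 Note: values are percent growth. 100 is the growth of untreated cells, values between 100 and 0 indicate rising inhibition; between -100 and 0 indicates cell death.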 Values without a mark were called inactive. Calls of active or inactive are those of the source. Rule for the calls: active = growth percent below 10; inactive = the rest.

Key:
Test in all cases: NCI-60 one-dose screen, 48 h (100 = growth as untreated, 0 = no growth, -100 = all killed)
[1] = test system: BT-549 breast; conditions: 10 µM unless noted
[2] = test system: MDA-MB-435 melanoma; conditions: 10 µM unless noted
[3] = test system: SW-620 colon; conditions: 10 µM unless noted
[4] = test system: MCF7 breast; conditions: 10 µM
[5] = test system: HCT-116 colon; conditions: 10 µM unless noted
[6] = test system: HCC-2998 colon; conditions: 10 µM unless noted
[7] = test system: KM12 colon; conditions: 10 µM unless noted

SMILES	growth [1]	growth [2]	growth [3]	growth [4]	growth [5]	growth [6]	growth [7]
CCCCN1CCN(c2ccc3nc(-c4ccc5nc(-c6ccc(OCC)cc6)[nH]c5c4)[nH]c3c2)CC1	83.9%	55.1%	8.61% (active)	1.77% (active)	21.1%	90.3%	49.1%
NNC(=O)CNC(=O)Nc1n[nH]c(=S)s1	116%	110%	102%	93.8%	94.1%	106%	100%
CN(O)c1nc(N(C)O)nc(N2CCOCC2)n1	60.5%	42.5%	52.4%	15.9%	12.2%	40.5%	45.8%
O=c1c(-c2nc3ccccc3[nH]2)cc2ccccc2n1Cc1cn(Cc2ccccc2Cl)nn1	13.3%	15.1%	37.5%	26.2%	18.2%	78.3%	45.5%
CN(C)/C=C1\SC(=Nc2ccc(Cl)cc2)NC1=O	104%	104%	99.9%	91%	104%	104%	106%
CC(=O)c1ccc(Cc2ccc(C(C)=O)s2)s1	110%	107%	103%	85.1%	103%	104%	95.2%
COc1cc(C(C)n2cc(-c3ccccc3)nn2)ccc1OC1CCCCC1 (stereo unspecified)	69.3%	68.1%	75.5%	49.8%	42.5%	81.4%	77.9%
CN1C(=O)N(C)C2Nn3c(s/c(=C4\C(=O)N(CCc5ccccc5)c5ccccc54)c3=O)=NC21 (stereo unspecified)	72.5%	5.64% (active)	51.9%	43.2%	37.2%	85.9%	66.1%
